# Screening results (PubChem BioAssay)
# KB-3-1 tox: qHTS assay for MDR1-selective chemotherapeutics: Primary screen using the parental adenocarcinoma cell KB-3-1. KB-3-1 viability, CellTiter-Glo ATP luminescence, 72 h. Potency, µM (top dose mostly 46.1 µM), most hits filed as cytotoxic. 400,000 tested, 1.4% active; note: nearly all actives have a fitted effect of over 60% in size
#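 Using CellTiter-Glo luminescence, growth of non-resistant KB-3-1 adenocarcinoma cells is assessed 72 h after pin-tool compound addition at 37 °C. Normalized responses across the concentration series yield fitted curves.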
# KB-V1 MDR tox: qHTS assay for MDR1-selective chemotherapeutics: Primary screen using the drug-selected MDR subline cells KB-V1. KB-V1 MDR cells viability, CellTiter-Glo, 72 h. Potency, µM (top dose mostly 46.1 µM), usual class: cytotoxic. 400,000 tested, 3.4% active. AID 1347076, 2019; note: nearly all actives have a fitted effect of over 60% in size
#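 KB-V1, DMEM (no phenol red) + 10% FBS; cpd pin-transferred, titration series; 72 h, 37 degrees C; CellTiter-Glo, luminescence. Data normalized, curve-fit.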
# SW480 rereplic: A quantitative high throughput screen for small molecules that induce DNA re-replication in SW480 colon adenocarcinoma cells; 340,000 tested, 1.8% active; Potency, µM (highest dose often 46.1 µM), most hits filed as activators; SW480 DNA re-replication, Hoechst DNA content imaging, 48 h; note: nearly all actives have a fitted effect of over 55% in size
#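 Compounds, transferred as 23 nL by pin tool, were incubated with cells for 48 hr; DNA content per nucleus was then quantified by Hoechst staining and fluorescence plate imaging.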
# HT1080 IDH1KD tx: qHTS for induction of synthetic lethality in tumor cells producing 2HG: qHTS for the HT-1080-IDH1KD cell line; 360,000 tested, 2% active; AID 686971, 2013; HT-1080 IDH1 knockdown viability, ATP luminescence, 48 h; Potency, µM (series often up to 46.1 µM), actives largely listed as cytotoxic
#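 Viability of IDH1-knockdown HT-1080 fibrosarcoma cells was assessed by CellTiter-Glo after 48 h at 37 °C with titrated compound; concentration-effect curves were classified by fit quality and response size.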
# MCF10A rereplic: A quantitative high throughput screen for small molecules that induce DNA re-replication in MCF 10a normal breast cells; MCF 10A DNA re-replication, Hoechst nuclear intensity, 48 h; Potency, µM (series often up to 46.1 µM), hits mostly activators; 350,000 tested, 2.9% active; AID 624296, 2012; note: nearly all actives have a fitted effect of over 50% in size
# HT1080NT lethal: qHTS for induction of synthetic lethality in tumor cells producing 2HG: qHTS for the HT-1080-NT fibrosarcoma cell line; HT-1080-NT fibrosarcoma viability, CellTiter-Glo ATP luminescence, 48 h; Potency, µM (titrated, usually from 46.1 µM), usual class: cytotoxic; 360,000 tested, 1.6% active;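 note: NT is the 2HG producing partner of a matched IDH1 knockdown line; nearly all actives have a fitted effect of over 55% in size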
#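 Compounds were tested in concentration-response format on HT-1080-NT cells for 48 hours at 37 degrees C. Cell viability came from CellTiter-Glo luminescence; curves were classified by r2, response magnitude and activity.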
# Numbers stand for hits; i = inactive; ? = inconclusive; nt = no result given; [ ] = another dose, or the depositor's remark. Sampled rows, rich in hits. Any-hit rate of the full collection: about 7.9%. Calls come from the whole dose curve; as a rule, active = well fitted curve in the direction sought with a large enough effect; inconclusive = small, poorly fitted or top-dose-only effect, or another doubt; inactive = no such curve, though single readings can be large; an effect the other way counts as inactive or inconclusive.
SMILES,KB-3-1 tox,KB-V1 MDR tox,SW480 rereplic,HT1080 IDH1KD tx,MCF10A rereplic,HT1080NT lethal
CCCCn1c(SCC(=O)N2c3ccccc3Sc3ccccc32)nc2c1c(=O)n(C)c(=O)n2C,16.4µM,14.6µM,?,?,i,i
Cc1ccc(NC(=S)N/N=C/c2ccc([N+](=O)[O-])s2)cc1,?,?,6.51µM,?,10.3µM,?
CC1CC(C)CN(C(=O)CN(C)S(=O)(=O)c2ccc3c(c2)c(=O)n(C)c(=O)n3C)C1 (stereo unspecified),i,i,i,i,i,i
Cc1ccc(-c2csc(-c3c[nH]c4ccccc34)n2)c(C)c1,?,?,?,18µM,15µM,?
CCOc1ccc(CNC(=O)COc2cc(=O)n(C)c3ccccc23)cc1,i,i,nt,nt,nt,nt
Cc1ccc(N(C(=O)c2nsc(Cl)c2Cl)C(C(=O)NC2CCCC2)c2ccc(O)cc2)cc1C (stereo unspecified),?,i,i,i,i,?
CCc1nc2ccc(C(=O)N3CCN(c4ccc([N+](=O)[O-])cc4)CC3)cc2nc1CC,?,?,i,i,?,?
COCC(=O)N[C@@H]1c2cc(OC)c(OC)cc2C[C@H]1OCc1ccccc1,i,i,i,i,i,i
O=C(CSc1c(Cl)cccc1Cl)NC1CCCc2ccccc21 (stereo unspecified),i,15µM,i,i,i,i
CC(=O)NC(c1cccc([N+](=O)[O-])c1)c1ccc2cccnc2c1O (stereo unspecified),3.66µM,?,?,?,14.6µM,?
COc1cc(OC)cc(OC(=O)C2CCN(S(=O)(=O)c3ccc(OC)c(OC)c3)CC2)c1,i,i,?,i,i,i
COc1cccc(N2CCN(c3ccc(S(=O)(=O)N4CCN(C)CC4)cc3[N+](=O)[O-])CC2)c1,?,?,i,i,?,i
C#Cc1cccc(Nc2nc(NC(C)C)nc3ccsc23)c1,i,?,nt,21µM,nt,?
CSC(=S)NN=C(C)c1cccc(C)n1,?,?,0.37µM,?,?,i
CCCCc1c(-c2ccccc2OC)ncn1CCc1ccccc1Cl,?,18.4µM,nt,?,nt,?
COc1ccc(-n2c(SCCC#N)nnc2-c2cc(Cl)ccc2OC)cc1Cl,?,?,?,29µM,16µM,?
C[C@@H]1CN([C@H](C)CO)C(=O)CCCn2nncc2CO[C@H]1CN(C)Cc1cccnc1,i,i,nt,i,nt,i
Cc1cc(NC(=O)Cc2c(F)cccc2Cl)no1,i,i,?,i,7.3µM,i
O=C(N/N=C\c1ccc(-c2ccc([N+](=O)[O-])cc2)o1)C1COc2ccccc2O1 (stereo unspecified),i,?,i,i,20.6µM,i
CC1(C)CCCN(Cc2c(O)ccc3c(=O)c(-c4nc5ccccc5s4)c(N)oc23)C1,?,?,i,i,23µM,?
CCCCn1c(NC(=O)c2ccccc2)nc2ccccc21,i,?,i,i,?,?
CCc1cc(C(=O)Cc2ccc(F)cc2)c(O)cc1O,?,16µM,i,?,i,?
COc1cc(-c2cc(C(=O)Nc3cccc(C(C)=O)c3)c3ccccc3n2)cc(OC)c1OC,?,21µM,i,?,?,i
CCn1c(=O)c(C(=O)NCc2ccc(Cl)cc2)c(O)c2ccccc21,i,i,i,i,0.58µM,i
CC(=O)N(c1ccccc1C)C1CCCC1,i,i,i,i,i,i
SMILES,KB-3-1 tox,KB-V1 MDR tox,SW480 rereplic,HT1080 IDH1KD tx,MCF10A rereplic,HT1080NT lethal
O=C(NCc1ccco1)c1ccc2ccccc2n1,i,i,i,i,i,i
CCCn1c(=N)n(CC(=O)c2ccc([N+](=O)[O-])cc2)c2ccccc21,?,?,i,i,15µM,i
N/C(=N\N=C\c1cccs1)SC1CC(=O)N(c2ccc(Br)cc2)C1=O (stereo unspecified),i,i,i,?,i,i
O=C(c1ccccc1Cl)N1CCN(CCc2ccccn2)CC1,i,i,nt,nt,nt,nt
CCOC(=O)c1ccccc1NC(=O)CSc1nc2ccccc2c(=O)n1CCCN1CCOCC1,i,i,?,i,13µM,i
CCc1n[nH]c(=S)n1/N=C/C(C)=C\c1ccccc1,?,7.3µM,i,i,i,i
Cc1ccc(-n2nnnc2-c2cnc3ccc(Cl)cc3c2-c2ccccc2)cc1,7.3µM,?,?,i,21µM,i
COc1ccc(NC(=O)CNC(=O)C23CC4CC(CC(C4)C2)C3)c(OC)c1,i,i,4.61µM,i,i,i
COC(=O)CNc1nc(C2CC2)nc2c1nnn2Cc1ccccc1Cl,i,i,i,i,i,i
C=CCc1cc(OC)c(O)c(C(=O)NCCO)c1,nt,nt,i,nt,i,nt
CC(C(=O)N1CCc2ccccc21)N1CCc2ccccc2C1 (stereo unspecified),i,15µM,i,i,i,i
Cc1ccc(C(=O)c2oc3ccccc3c2NC(=O)COc2ccc(C(C)C)cc2)cc1,i,?,nt,nt,nt,nt
Cc1cc(C(=O)NNC(=O)Nc2ccc(Cl)cc2)no1,i,i,i,i,i,i
Nc1ncnc(Sc2ncccn2)c1[N+](=O)[O-],3.66µM,?,?,16.4µM,?,i
CN(C)c1ccc(C=Cc2nccc3ccccc23)cc1,9.2µM,i,nt,20.6µM,nt,?
COCc1cccc(-c2csc(C(C)(O)c3cccc(OC)c3)n2)c1 (stereo unspecified),i,i,nt,?,nt,?
COc1nc(N2CCCCCC2)nc(N2CCCCCC2)n1,?,14.6µM,i,i,18.4µM,i
CN(C)c1ncnc2c1C(c1ccccc1)C(C)(C)O2 (stereo unspecified),i,18µM,i,i,i,i
COCCOC(=O)c1c(C)oc2ccc(NS(=O)(=O)c3ccc(C(=O)O)cc3)cc12,i,i,i,i,i,i
OCCN1CCN(CC/C=C2/c3ccccc3CSc3ccccc32)CC1,i,i,i,i,i,i
Cc1cc(C)c2c(n1)SCC(=O)N2CC(=O)Nc1cccc(C)c1C,i,i,nt,nt,nt,nt
COCCCNC(=O)c1cc(-c2cccnc2)nc2ccc(S(=O)(=O)N3CCCCCC3)cc12,i,i,i,i,i,i
